Compound activity deposited in PubChem by National Center for Advancing Translational Sciences (NCATS).
B2AR arrestin: qHTS assay of beta-arrestin-biased ligands of beta2-adrenergic receptor. Beta-2 adrenergic receptor (Homo sapiens), P07550. beta-arrestin recruitment to beta2AR, cell-based reporter. Potency, µM (titrated, usually from 46.1 µM), actives largely listed as activators. 330,000 tested, 0.02% active. AID 492947, 2010; further: nearly all actives have a fitted effect of over 65% in size
Target sequence (P07550 whole entry, looked up): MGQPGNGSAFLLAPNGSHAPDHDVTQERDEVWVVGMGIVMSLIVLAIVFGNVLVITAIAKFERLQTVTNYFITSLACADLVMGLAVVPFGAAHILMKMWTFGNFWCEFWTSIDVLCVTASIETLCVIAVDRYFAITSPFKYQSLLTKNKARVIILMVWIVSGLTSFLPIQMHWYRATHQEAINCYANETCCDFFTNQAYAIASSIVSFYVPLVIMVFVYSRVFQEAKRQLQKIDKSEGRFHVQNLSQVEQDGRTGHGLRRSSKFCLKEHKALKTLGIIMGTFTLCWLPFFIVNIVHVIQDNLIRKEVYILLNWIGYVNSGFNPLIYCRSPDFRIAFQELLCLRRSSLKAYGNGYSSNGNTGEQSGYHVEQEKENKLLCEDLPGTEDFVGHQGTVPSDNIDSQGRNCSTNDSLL
RGS4 inh: Inhibitors of Regulator of G Protein Signaling (RGS) 4: qHTS; Regulator of G-protein signaling 4 (Homo sapiens), P49798; Transcreener GDP fluorescence polarization, RGS4-accelerated GTP hydrolysis; 390,000 tested, 0.039% active; Potency, µM (series often up to 114 µM), hits mostly inhibitors; further: nearly all actives have a fitted effect of over 75% in size
Target sequence (P49798 whole entry, looked up): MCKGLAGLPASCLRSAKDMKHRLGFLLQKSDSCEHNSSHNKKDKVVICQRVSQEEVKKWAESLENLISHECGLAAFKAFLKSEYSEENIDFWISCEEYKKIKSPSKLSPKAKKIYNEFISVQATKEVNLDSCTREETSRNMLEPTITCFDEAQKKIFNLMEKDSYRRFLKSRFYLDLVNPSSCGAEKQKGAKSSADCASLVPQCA
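MLSMR compounds (23 nl, pin-transferred) preincubated 10 min at room temperature with a 500nM (2x) first reagent, then RGS4 at 900nM (2x) plus Transcreener GDP mix added; fluorescence polarization (620/688 nm) read before and after 90 min at 30 °C.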
BRCA1 expr act: qHTS Assay to Identify Small Molecule Activators of BRCA1 Expression; AID 624202, 2012; Potency, µM (doses to about 46.1 µM), most hits filed as activators; 380,000 tested, 1.1% active; MCF7-BRCA1-FFLuc reporter, luminescence, 48 h; response scale: scaled: vehicle 0%, 10 µM genistein 100%; further: nearly all actives have a fitted effect of over 80% in size
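Cells: MCF7-BRCA1-FFLuc, 2000/well. Exposure: 48 h, 37 °C, 5% CO2. Read: luminescence, 15 min post-substrate. Controls: genistein 10 microM (maximal activation), DMSO (neutral).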
D3 antag: qHTS of D3 Dopamine Receptor Antagonist: qHTS; max response, negative = inhibition, %; 360,000 tested, 2.5% active; D3R cells, DiscoveRx beta-arrestin luminescence, antagonist mode; active compounds read low; AID 652054, 2013; D(3) dopamine receptor (Homo sapiens), P35462; in the data active means max response below about -50%; inconclusive means no clear call, values can overlap the other calls
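Cells plated overnight at 1500 cells/well, then exposed to library compounds with dopamine controls for 90 minutes at 37 degrees C. DiscoveRx reagent added for 30–60 minutes at room temperature; luminescence read, quantitative HTS format.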
D3 ag: qHTS of D3 Dopamine Receptor Agonist: qHTS; D3R DiscoveRx beta-arrestin cells, luminescence, 90 min; max activation, %; 410,000 tested, 0.58% active; in the data active means max activation above about 30%
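Cells at 1500/well, incubated overnight, then treated with pinned compounds (dopamine as control) for 90 min at 37 degrees C. DiscoveRx reagent added for 30 - 60 minutes at room temperature; luminescence read.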
PTHR1 ag: qHTS for PTHR1 Agonists: Primary Screen; AID 743266, 2014; Parathyroid hormone/parathyroid hormone-related peptide receptor (Homo sapiens), Q03431; HEK293 GP2 PTHR1 cells, GloSensor cAMP luminescence, 1 h; Potency, µM (titrated, usually from 115 µM), most hits filed as activators; 410,000 tested, 0.075% active; further: nearly all actives have a fitted effect of over 55% in size
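HEK-293-derived GP2 cells expressing PTHR1 and a GloSensor cAMP reporter, 3,000/well, plated overnight, given luciferin plus IBMX (each 0.5 mM as added) for 1 h at 37 °C, then compound for 1 h at 37 °C. Luminescence was read after 15 min at room temperature.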
A number is an active result; - = inactive; ? = inconclusive; . = no result shown; ! = a repeat was not active; [ ] = remark or other dose. Most compounds without a hit are left out; they make up all but 3.7% or so of the library. Unless noted, the call rests on the fitted dose curve; in most records, active means well fitted curve in the direction sought with a large enough effect; inconclusive means small, poorly fitted or top-dose-only effect, or another doubt; inactive means no such curve, though single readings can be large; an effect the other way counts as inactive or inconclusive.

SMILES	B2AR arrestin	RGS4 inh	BRCA1 expr act	D3 antag	D3 ag	PTHR1 ag
CC(=O)N1CC2([N+](=O)[O-])CN(C(C)=O)CC([N+](=O)[O-])(C1)C2(C)C	-	-	-	-	-	?
CC(=O)N1Cc2cc(C(=O)NCC(F)(F)F)nc(-c3cccc(-c4cccnc4)c3)c2[C@H]1CCO	.	.	-	?	-	-
O=C(CCS(=O)(=O)c1cccc2nonc12)Nc1ccc(F)cc1F	.	-	-	.	-	-
COc1ccc(C2CCc3cc4c(cc3C2=NO)OCO4)cc1OC (stereo unspecified)	.	.	-	-	-	-
Cc1cn([C@H]2C[C@H](O)[C@@H](CNCC3=Cc4cc(O)ccc4OC3)O2)c(=O)[nH]c1=O	.	.	-	?	39.1	-
CN(C)CCCN(C(=O)c1ccco1)c1nc(-c2ccc(Cl)cc2)cs1	-	-	-	?	-	-
N#CC1=C(S)N=C(N)C(c2nc(-c3ccccc3)cs2)C12CCCCC2 (stereo unspecified)	-	-	-	-	-	-
CCN1CCN(Cc2ccc(NC(=O)Nc3ccccc3OC)cc2)CC1	-	-	?	-72.4	-	-
COc1ccc(NC(=O)CC2SC(N3CCOCC3)=NC2=O)cc1OC (stereo unspecified)	-	-	-	-	-	-
COc1ccc(CCN2CCC(CN3C(=S)NC[C@@H]3CC(C)C)CC2)cc1OC	.	-	-	?	-	-
CCCCNC(=O)c1nn(C)c2c1CSc1ccccc1-2	.	-	.	.	-	-
COc1ccc(/C=N/n2cnc3scc(-c4cccs4)c3c2=O)cc1OC	-	-	-	-	-	-
COc1ccc(NC(=O)Nc2ccccc2OC)cc1	-	-	14.1µM	-	-	-
O=C(CNC(=O)c1ccco1)Nc1ccc(Cl)cc1	-	-	13µM	-	-	-
O=C(c1cc(-c2cccc(Cl)c2)on1)N1CCCCCC1	-	-	13µM	-	-	-
CCOc1ccc(CCNC(=O)COc2cccc(-n3cnnn3)c2)cc1OCC	-	-	?	-	-	-
Cc1ccccc1CSc1ccc(-c2ccc3c(c2)OCO3)nn1	-	-	8.91µM	-	-	-
CCCc1cc(C(=O)Nc2cc(C)ccc2O)no1	-	-	2.8µM	-	-	-
O=C(N/N=C/c1ccccc1C(=O)O)c1cccc(S(=O)(=O)N2CCCCC2)c1	-	-	-	-	-	-
C=C1/C(=C\C=C2/CCC[C@]3(C)[C@@H]([C@H](C)OCCC(C)(C)O)CC[C@@H]23)C[C@@H](O)C[C@@H]1O	.	.	.	.	-	.
CS(=O)(=O)N1CCN(Cc2cc3nc(-c4cccc5[nH]ncc45)nc(N4CCOCC4)c3s2)CC1	.	.	-	.	.	.
Cc1ccc(C(=O)N(Cc2ccco2)c2ccccn2)cc1	.	-	-	.	-	-
N/C(=N\OC(=O)c1ccco1)c1ccc(Br)cc1	-	-[11.4 µM]	2.5µM	-	-	-
N/C(=N\OC(=O)c1ccccc1Cl)c1cccnc1	-	-	-	-	-	-
COc1ccc(Cc2nnc(Nc3ccc(C)cc3C)[nH]c2=O)cc1	-	-	-	-61.0	-	-
SMILES	B2AR arrestin	RGS4 inh	BRCA1 expr act	D3 antag	D3 ag	PTHR1 ag
COc1cc(/C=C/C(=O)O)cc(S(=O)(=O)NCCCC(=O)O)c1OC	-	-	-	-	-	-
O=C(O)c1cccc(S(=O)(=O)Nc2ccc3[nH]c(=O)[nH]c3c2)c1	-	-	-	-	-	?
C/C(=N\Nc1cc(N2CCOCC2)nc(C)n1)c1ccc(F)cc1	-	-	-	-	-	-
C/C(=N\NC(=O)c1ccccc1O)C1C(=O)c2ccccc2C1=O	-	-	-[1.84 µM]	-	-	-
Cc1ccccc1Oc1ccc2c(c1)[C@@H]1C[C@H]3[C@@H](C(=O)N1CC2)[C@H](C)ON3C	.	-	-	-	31	-
CC1CCN(CCc2nc3cc(NS(=O)(=O)c4ccccc4)ccc3n2C)CC1	-	-	-	-75.3	-	-
O=C(NCc1ccco1)c1cccc2c1C(=O)c1ccc(N3CCC(Cc4ccccc4)CC3)cc1S2(=O)=O	-	-	-	-	31	-
COc1ccccc1N1CCN(C/C(C)=C/c2ccccc2)CC1	-	-	-	-89	-	-
Clc1ccc(/C=N/N2CCCCC2)cc1	-	-	-	-	-	-
Cc1cccc(C)c1OCc1cc(C(=O)N2CCC(C3CCCCC3)C2)no1 (stereo unspecified)	.	-	12.6µM	-	-	-
COc1ccc2cc3cc(C(=O)N4CC(C)CC(C)C4)oc3nc2c1 (stereo unspecified)	-	-	10µM	-	-	-
Cc1ccc2nc(-c3cccnc3)oc2c1	-	-[11.4 µM]	3.16µM!	-	-	-
CCN(CC)C(=O)C1=C(C)N(CCC2=CCCCC2)C(=O)C(CC(=O)NCCc2ccccn2)C1 (stereo unspecified)	.	.	-	-	-	-
CC(C)(C)c1ccc(-c2nc(SCCOc3ccc(Cl)cc3)n3[nH]c(=O)cc3n2)cc1	.	-	.	.	-	-
COc1ccc(C(=O)Nc2ccccc2C(=O)NC2CC2)c(OC)c1OC	.	.	-	-	-	-
COC(=O)c1cccc(NC(=O)c2ccc(OC)c(Cl)c2)c1	-	-	5µM	-	-	-
O=C(CSc1nnc(CNc2ccccc2)o1)N1CCc2ccccc21	-	-	-	-	43.5	-
O=C(CN1C(=O)NC2(CCCCCC2)C1=O)c1ccc2c(c1)OCCO2	-	-	2.8µM	-	-	-
O=C(CNC(=O)c1ccccc1Br)N/N=C\c1cc([N+](=O)[O-])cc(Br)c1O	-	-	-	-76	-	-
O=C(Nc1cccc(C(=O)N2CCOCC2)c1)C1CCCCC1	.	.	.	.	.	-
CCc1ccccc1OC[C@@H](O)CN[C@H]1CCCc2ccccc21	-	-	-	-53.0	-	-
Nc1ccc(-c2cc3ccccc3oc2=O)cc1	-	-	-	-	-	-
Clc1ccc(CN2CC[C@H]3C=CCc4cccc(c43)C2)cc1	-	-	-	-84	-	-
O=[N+]([O-])c1ccc(Nc2ccc3ccccc3c2)nc1	-	-	?	-107	-	-
CC1CC(C)(C)N(C(=O)CSc2ccc(-c3ccc(F)cc3)nn2)c2ccccc21 (stereo unspecified)	-	-	-	-	-	-
COc1cc(OC)c2ccc(=O)oc2c1C(CCN1CCN(c2ccccc2)CC1)c1ccc(N(C)C)cc1 (stereo unspecified)	-	-	-	-114.9	-	-
O=C(Nc1cccc(Cl)c1)NC1CCN(C2CCCCC2)C1 (stereo unspecified)	-	-	-	-103	-	-
COc1ccc(NC(=O)Nc2nnc(C(C)C)s2)cc1	-	-	10µM	-	-	-
